PubChem BioAssay (Tox21)
Inconclusive results are not listed. Calls of active or inactive are those of the source. Unless noted, the call rests on the fitted dose curve; in most records, active means well fitted curve in the direction sought with a large enough effect in the repeat runs; inconclusive means weak or mixed curves; inactive means no such curve, though single readings can be large; an effect the other way counts as inactive or inconclusive.

Experiments:
[1] = qHTS assay to identify small molecule antagonists of the thyroid receptor (TR) signaling pathway - cell viability counter screen (AID 743064); further: nearly all actives have a fitted effect of over 50% in size
How it was run: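 GH3.TRE-Luc rat pituitary cells carrying a TRE-luciferase reporter were treated with compound plus 1 nM T3 (final) for 23.5 h at 37 °C. Viability was then read in the same wells by CellTiter-Fluor fluorescence after a further 30 min.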

[2] = qHTS assay to identify small molecule antagonists of the thyroid receptor (TR) signaling pathway (AID 743065); further: series mostly up to about 70 µM; nearly all actives have a fitted effect of over 55% in size
How it was run: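 GH3.TRE-Luc rat pituitary cells (two TREs driving luciferase) were dosed with compound, then stimulated with 1 nM T3 (final) for 23.5 h at 37 C. ONE-Glo luminescence was the read-out, with CellTiter-Fluor fluorescence as the cytotoxicity counter-screen.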

[3] = tested on: thyroid hormone receptor (rat, GH3 cells); assay: qHTS assay to identify small molecule agonists of the thyroid receptor (TR) signaling pathway (AID 743066; calls by dose curve)
[4] = molecular target: Estrogen receptor (Homo sapiens) (UniProt P03372); assay: qHTS assay to identify small molecule antagonists of the estrogen receptor alpha (ER-alpha) signaling pathway (AID 743069; active means well fitted curve in the direction sought with a large enough effect in the signal ratio in the repeat runs, not every such curve was filed as active; the % refers to the signal ratio)
How it was run: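 HEK293 ER-alpha-UAS-bla GripTite cells, held overnight in 2% charcoal-stripped FBS, 5,000 cells/well, preincubated 4 h, then compound plus 17beta-estradiol for 18 h at 37C. Beta-lactamase read by LiveBLAzer B/G FRET substrate, 2 h at room temperature.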

[5] = qHTS assay to identify small molecule antagonists of the estrogen receptor alpha (ER-alpha) signaling pathway - cell viability counter screen (AID 743074; calls by dose curve;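 further: HEK293 cells carrying ER-alpha-UAS-bla reporter stimulated with 17beta-estradiol; nearly all actives have a fitted effect of over 45% in size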)
[6] = molecular target: Estrogen receptor (Homo sapiens) (UniProt P03372); assay: qHTS assay to identify small molecule agonists of the estrogen receptor alpha (ER-alpha) signaling pathway (AID 743075; calls by dose curve)
[7] = molecular target: Estrogen receptor (Homo sapiens) (UniProt P03372); assay: qHTS assay to identify small molecule agonists of the estrogen receptor alpha (ER-alpha) signaling pathway using the BG1 cell line (AID 743079); further: nearly all actives have a fitted effect of over 20% in size
[8] = qHTS assay to identify small molecule antagonists of the estrogen receptor alpha (ER-alpha) signaling pathway using the BG1 cell line (AID 743080; calls by dose curve;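 further: BG1 cells stimulated with 17beta-estradiol alongside compound; series mostly up to about 70 µM; nearly all actives have a fitted effect of over 25% in size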)
How it was run: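 Luminescence from a 4×ERE-luciferase reporter in BG1-Luc-4E2 cells served as read-out. Cells, pre-cultured 5 days in stripped-serum phenol-red-free medium, were exposed to compound with 17beta-estradiol co-stimulation for 21.5 h at 37 C.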

[9] = qHTS assay to identify small molecule antagonists of the estrogen receptor alpha (ER-alpha) signaling pathway using the BG1 cell line - cell viability counter screen (AID 743081);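 further: compound given together with 17beta-estradiol as the ER stimulus; series mostly up to about 70 µM; nearly all actives have a fitted effect of over 45% in size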
Aromatase (Homo sapiens) = Aromatase (Homo sapiens) (UniProt P11511); assay: qHTS assay to identify aromatase inhibitors (AID 743083); further: series mostly up to about 70 µM; nearly all actives have a fitted effect of over 55% in size
[10] = qHTS assay to identify aromatase inhibitors - cell viability counter screen (AID 743084);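 further: cells stimulated with testosterone during compound exposure; nearly all actives have a fitted effect of over 55% in size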
[11] = molecular target: Aryl hydrocarbon receptor (Homo sapiens) (UniProt P35869); assay: qHTS assay to identify small molecule that activate the aryl hydrocarbon receptor (AhR) signaling pathway (AID 743085); further: nearly all actives have a fitted effect of over 15% in size; further: potency means the concentration at half of the fitted maximal effect;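 on activation: HG2L7.5c1 human HepG2 liver cells with stably integrated DRE-driven firefly reporter; series mostly up to about 70 µM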
How it was run: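 HepG2 cells (HG2L7.5c1) stably carrying a firefly luciferase reporter driven by 20 dioxin responsive elements were exposed to compound for 24 h at 37C after a 5 h settling period; luminescence rise (ONE-Glo) indicated activation.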

[12] = qHTS assay to identify small molecule that activate the aryl hydrocarbon receptor (AhR) signaling pathway - cell viability counter screen (AID 743086);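 further: HepG2 liver cells carrying the AhR DRE luciferase reporter; series mostly up to about 70 µM; nearly all actives have a fitted effect of over 45% in size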
How it was run: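 HepG2-AhR-luc (HG2L7.5c1) cells, 4000/well, treated 24 h at 37 C with compound; viability measured as CellTiter-Fluor fluorescence after 30 min in the same wells as the luciferase read.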

[13] = molecular target: Peroxisome proliferator-activated receptor gamma (Homo sapiens) (UniProt P37231); assay: qHTS assay to identify small molecule agonists of the peroxisome proliferator-activated receptor gamma (PPARg) signaling pathway (AID 743094; active means well fitted activation curve with a large enough effect in the signal ratio in the repeat runs, not every such curve was filed as active; the % refers to the signal ratio)
How it was run: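 Compounds dissolved in DMSO were added to PPARg UAS-bla HEK293H cells for 17 h at 37C, and reporter expression was quantified by fluorescence intensity after 1 h with LiveBLAzer B/G FRET substrate.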

[14] = qHTS assay to identify small molecule antagonists of the peroxisome proliferator-activated receptor gamma (PPARg) signaling pathway - cell viability counter screen (AID 743194); further: nearly all actives have a fitted effect of over 55% in size
How it was run: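 Cytotoxicity counter screen in PPARg-bla HEK293H cells, same wells as reporter assay. Compounds plus 50 nM rosiglitazone (final) for 17 h at 37 C, then viability read by CellTiter-Glo luminescence.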

[15] = qHTS assay for small molecule agonists of the antioxidant response element (ARE) signaling pathway (AID 743202; active means well fitted activation curve with a large enough effect in the signal ratio in the repeat runs, not every such curve was filed as active; the % refers to the signal ratio)
How it was run: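 ARE-bla HepG2 cells (beta-lactamase reporter under the antioxidant response element), plated 5 hours, then exposed to compounds 16 hours at 37 C. LiveBLAzer B/G FRET substrate added for 2 hours at room temperature; fluorescence intensity read.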

[16] = qHTS assay for small molecule agonists of the antioxidant response element (ARE) signaling pathway - cell viability counter screen (AID 743203; calls by dose curve; further: nearly all actives have a fitted effect of over 55% in size)
How it was run: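 Following 16 hrs of compound treatment at 37C, HepG2 cells with an ARE-controlled beta-lactamase gene were lysed with CellTiter-Glo. Luminescence was read after 30 min at room temperature.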

[17] = qHTS assay for small molecule activators of the heat shock response signaling pathway - cell viability counter screen (AID 743209); further: nearly all actives have a fitted effect of over 50% in size
How it was run: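 Readout: CellTiter-Glo luminescence, 30 min at room temperature. System: HSE-bla HeLa cells, 1500/well, plated overnight. Treatment: compounds in DMSO, 5 h at 37 C.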

[18] = qHTS assay for small molecule activators of the heat shock response signaling pathway (AID 743210; active means well fitted activation curve with a large enough effect in the signal ratio in the repeat runs, with a control signal flat, not every such curve was filed as active; the % refers to the signal ratio; further: series mostly up to about 63 µM)
How it was run: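 HSE-bla HeLa cells (beta-lactamase reporter under heat shock response elements), plated overnight, then exposed to compounds 5 h at 37 C; LiveBLAzer B/G FRET substrate added, 2.5 h at room temperature, fluorescence intensity read.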

[19] = molecular target: Peroxisome proliferator-activated receptor gamma (Homo sapiens) (UniProt P37231); assay: qHTS assay to identify small molecule antagonists of the peroxisome proliferator-activated receptor gamma (PPARg) signaling pathway (AID 743191; calls by dose curve; further: series mostly up to about 63 µM; nearly all actives have a fitted effect of over 30% in size)
How it was run: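 GeneBLAzer PPARg UAS-bla HEK293H cells, 5 h post-plating, exposed to compounds 17 h at 37C. LiveBLAzer B/G FRET substrate added for 1 h at room temperature; beta-lactamase reporter read by fluorescence intensity.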

Measured: Potency

Aryl hydrocarbon receptor (Homo sapiens), sequence (P35869 whole entry, looked up): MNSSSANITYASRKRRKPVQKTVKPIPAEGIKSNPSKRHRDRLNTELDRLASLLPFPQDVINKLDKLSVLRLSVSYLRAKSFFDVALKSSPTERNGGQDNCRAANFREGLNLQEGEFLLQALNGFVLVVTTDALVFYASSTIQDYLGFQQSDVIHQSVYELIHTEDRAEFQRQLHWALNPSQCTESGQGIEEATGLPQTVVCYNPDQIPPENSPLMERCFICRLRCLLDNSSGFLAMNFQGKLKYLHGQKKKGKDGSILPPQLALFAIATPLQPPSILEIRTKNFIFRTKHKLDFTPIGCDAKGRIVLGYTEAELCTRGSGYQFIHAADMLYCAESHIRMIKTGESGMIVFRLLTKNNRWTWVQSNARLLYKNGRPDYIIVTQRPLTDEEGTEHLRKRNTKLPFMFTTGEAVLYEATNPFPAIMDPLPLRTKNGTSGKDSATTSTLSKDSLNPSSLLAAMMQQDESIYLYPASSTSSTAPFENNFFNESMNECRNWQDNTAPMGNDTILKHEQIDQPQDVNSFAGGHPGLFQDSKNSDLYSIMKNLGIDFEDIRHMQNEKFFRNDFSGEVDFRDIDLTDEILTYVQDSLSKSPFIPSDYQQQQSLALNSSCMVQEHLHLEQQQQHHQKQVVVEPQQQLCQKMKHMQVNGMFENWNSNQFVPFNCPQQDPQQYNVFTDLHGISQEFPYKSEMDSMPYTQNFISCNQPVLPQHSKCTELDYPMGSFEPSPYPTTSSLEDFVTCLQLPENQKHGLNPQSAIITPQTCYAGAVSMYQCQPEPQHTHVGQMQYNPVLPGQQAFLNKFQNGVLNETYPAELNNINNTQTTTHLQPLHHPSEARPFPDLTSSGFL
Aromatase (Homo sapiens), sequence (P11511 whole entry, looked up): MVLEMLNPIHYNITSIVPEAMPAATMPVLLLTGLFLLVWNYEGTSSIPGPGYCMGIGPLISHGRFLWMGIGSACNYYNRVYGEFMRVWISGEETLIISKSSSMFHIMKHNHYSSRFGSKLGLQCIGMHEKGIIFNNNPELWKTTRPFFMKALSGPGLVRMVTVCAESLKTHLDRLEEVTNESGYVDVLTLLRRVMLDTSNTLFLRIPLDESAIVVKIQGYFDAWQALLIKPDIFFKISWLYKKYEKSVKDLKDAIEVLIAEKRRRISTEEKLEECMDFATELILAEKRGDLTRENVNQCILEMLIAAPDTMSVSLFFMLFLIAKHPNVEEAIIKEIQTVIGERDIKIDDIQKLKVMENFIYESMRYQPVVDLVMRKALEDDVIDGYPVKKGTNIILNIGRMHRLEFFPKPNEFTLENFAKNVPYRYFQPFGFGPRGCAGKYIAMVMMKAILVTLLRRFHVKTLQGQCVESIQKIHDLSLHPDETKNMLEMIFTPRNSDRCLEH
Peroxisome proliferator-activated receptor gamma (Homo sapiens), sequence (P37231 whole entry, looked up): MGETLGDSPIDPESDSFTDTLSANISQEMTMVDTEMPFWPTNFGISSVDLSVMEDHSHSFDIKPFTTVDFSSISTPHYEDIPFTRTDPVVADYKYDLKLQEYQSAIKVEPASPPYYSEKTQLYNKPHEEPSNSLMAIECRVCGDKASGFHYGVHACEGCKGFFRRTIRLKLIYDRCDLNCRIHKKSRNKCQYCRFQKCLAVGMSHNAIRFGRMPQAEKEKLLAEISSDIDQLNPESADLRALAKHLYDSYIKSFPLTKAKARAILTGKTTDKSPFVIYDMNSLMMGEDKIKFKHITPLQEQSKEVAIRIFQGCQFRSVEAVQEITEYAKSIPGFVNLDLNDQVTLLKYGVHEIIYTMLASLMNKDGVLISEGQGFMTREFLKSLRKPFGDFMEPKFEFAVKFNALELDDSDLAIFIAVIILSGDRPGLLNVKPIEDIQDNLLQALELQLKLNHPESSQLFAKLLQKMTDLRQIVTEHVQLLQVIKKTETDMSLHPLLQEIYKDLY
Estrogen receptor (Homo sapiens), sequence (P03372 whole entry, looked up): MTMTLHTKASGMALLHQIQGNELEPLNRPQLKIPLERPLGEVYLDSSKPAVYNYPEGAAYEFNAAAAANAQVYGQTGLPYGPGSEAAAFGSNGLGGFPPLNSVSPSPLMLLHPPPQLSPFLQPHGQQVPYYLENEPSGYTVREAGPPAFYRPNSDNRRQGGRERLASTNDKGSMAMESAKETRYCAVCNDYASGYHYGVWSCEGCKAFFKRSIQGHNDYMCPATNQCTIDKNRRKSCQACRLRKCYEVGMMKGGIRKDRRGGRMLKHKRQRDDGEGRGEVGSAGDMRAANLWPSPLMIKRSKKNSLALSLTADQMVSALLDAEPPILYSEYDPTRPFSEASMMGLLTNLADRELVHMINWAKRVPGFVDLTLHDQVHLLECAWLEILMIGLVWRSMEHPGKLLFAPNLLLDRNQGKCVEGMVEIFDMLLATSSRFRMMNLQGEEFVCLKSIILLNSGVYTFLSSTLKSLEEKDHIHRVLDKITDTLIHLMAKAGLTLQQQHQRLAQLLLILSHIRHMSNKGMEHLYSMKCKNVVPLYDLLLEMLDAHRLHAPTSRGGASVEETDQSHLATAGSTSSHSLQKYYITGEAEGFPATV

CC(C)=O
not listed: [19]
inactive: all other assays above

CCCCCCN
not listed: [13] | [16] | [18] | [19]
inactive: all other assays above

C=C(C)C(=O)OCCOP(=O)(O)OCCOC(=O)C(=C)C
inactive: all assays above

CCCCN
not listed: [15] | [18] | [19]
inactive: all other assays above

C[C@@H](Oc1ccc(CNC(=O)c2cccnc2Oc2ccc3c(c2)OCO3)c(F)c1)C(=O)O
not listed: [13]
inactive: all other assays above

O=C(OCc1ccccc1)C(=O)OCc1ccccc1
not listed: [15] | [18]
inactive: all other assays above

NS(=O)(=O)c1ccc(NC(=O)CCC(=O)O)cc1
not listed: [18] | [19]
inactive: all other assays above

CC(C)NCC(O)COc1ccc(COCCOC(C)C)cc1 (stereo unspecified)
not listed: Aromatase (Homo sapiens) | [12] | [13] | [15] | [16]
inactive: all other assays above

C=C1CC/C=C(\C)CC[C@@H]2[C@@H]1CC2(C)C
not listed: [12] | [15]
inactive: all other assays above

O=S(=O)(O)c1ccc2cc(O)c(S(=O)(=O)O)cc2c1
not listed: [5]
inactive: all other assays above

CC(C)(C)c1n[nH]c(=S)n(N)c1=O
not listed: [11] | [13] | [18] | [19]
inactive: all other assays above

c1ccc2nccnc2c1
not listed: [5] | [17]
inactive: all other assays above

Cc1ccsc1/C=C/C1=NCCCN1C
not listed: [12] | [13] | [19]
inactive: all other assays above

O=C(NCCc1c[nH]c2ccccc12)c1cccnc1
active: [11] 13.3 µM
not listed: Aromatase (Homo sapiens) | [13]
inactive: all other assays above

O=C(CCNNC(=O)c1ccncc1)NCc1ccccc1
not listed: [11] | [13] | [17] | [18] | [19]
inactive: all other assays above

CC(C)(C)NC(N)=O
not listed: [12] | [15]
inactive: all other assays above
